Assay results from PubChem BioAssay AID602405 (Broad Institute, 2012).
Hit rate of the full screen: of about 360,000 compounds, about 350 (0.097%) were called active. No stated cut-off is given here; in the data, active means inhibition above about 16% (passing the limit was not always enough); inconclusive means no clear call, values can overlap the other calls; inactive means below that. The entries come from a sample that favours actives as a whole.

system: UDP-N-acetylbacillosamine N-acetyltransferase PglD (Campylobacter jejuni); experiment: blockers of PglD enzyme activity – biochemical, DTNB colorimetric, single point, primary screen (AID 602405); settings: purified PglD enzyme, DTNB colorimetric CoA detection; at 12.5 µM; hits give high values

inhibition, inactive:
Cc1noc(C)c1S(=O)(=O)N(C)C[C@@H]1Oc2ccc(NC(=O)C3CC3)cc2CC(=O)N([C@@H](C)CO)C[C@@H]1C -3.27%
CC=Cc1ccc2n(c1=O)C[C@@H]1[C@@H](CO)[C@H](C(=O)NCc3cccc(OC)c3)N[C@H]21 (mixture of isomers) 0.651%
C[C@H]1CN([C@@H](C)CO)C(=O)c2cc(N(C)C)ccc2O[C@@H]1CN(C)S(=O)(=O)c1ccc(Cl)cc1 14.8%
CN(C)C(=O)c1cccc(-c2ccc3c(c2)[C@@H]2[C@@H](CCN2Cc2nccs2)[C@@H](CO)N3)c1 0.288%
Cc1noc(C)c1NC(=O)Nc1ccc2c(c1)CC(=O)N([C@H](C)CO)C[C@H](C)[C@H](CN(C)C(=O)NC(C)C)O2 2.55%
COc1ccc(NC(=O)N(C)C[C@H]2OCCCC[C@@H](C)Oc3ccc(NC(=O)NC4CCCCC4)cc3C(=O)N([C@@H](C)CO)C[C@H]2C)cc1 4.17%
O=C(CNC(=O)c1ccco1)NNC(=O)c1ccc(Br)cc1 2.58%
Cc1noc(C)c1NC(=O)Nc1ccc2c(c1)C(=O)N([C@H](C)CO)C[C@H](C)[C@H](CN(C)C(=O)C1CCCCC1)OCCCC[C@@H](C)O2 0.321%
CCCC#Cc1ccc([C@H]2[C@@H](CO)N(C(=O)C3CC3)[C@H]2C#N)cc1 0.491%
C[C@H](CO)N1C[C@H](C)[C@H](CN(C)Cc2ccccc2)Oc2ccc(NC(=O)Cc3ccccc3)cc2C1=O -3.27%
COc1ccc(S(=O)(=O)Nc2cccc3c2O[C@@H](CN(C)C(=O)NC(C)C)[C@H](C)CN([C@@H](C)CO)C3=O)cc1 3.51%
CC(C)NC(=O)N1[C@@H]2CN(C(=O)Nc3ccc(F)cc3)c3ccccc3[C@@H]2[C@@H]1CO 2.48%
O=C(C[C@@H]1CC[C@H]2[C@@H](COC[C@@H](O)CN2C(=O)Nc2ccc(Cl)cc2)O1)NC1Cc2ccccc2C1 2.05%
C[C@@H]1CN([C@@H](C)CO)C(=O)Cc2cc(NS(=O)(=O)c3ccc(Cl)cc3)ccc2O[C@H]1CN(C)Cc1ccc(C(F)(F)F)cc1 3.04%
CCC(=O)Nc1ccc2c(c1)C(=O)N(C)C[C@@H](OC)[C@H](C)CN(Cc1ccccc1C(=O)O)[C@@H](C)CO2 1.3%
Cc1ccc(CN(CC(=O)NCC2CCCO2)S(=O)(=O)c2ccc(C)cc2)cc1 (stereo not given) -1.95%
COC(=O)C[C@@H]1C[C@H]2c3cc(NC(=O)CN(C)C)ccc3O[C@H]2[C@H](CO)O1 1.44%
CCCNC(=O)N1C[C@@H]2[C@H](c3ccccc31)[C@@H](CO)N2C(=O)NC(C)C 4.12%
CO[C@H]1CN(C)C(=O)c2ccc(NC(=O)C3CC3)cc2OC[C@@H](C)N(C)C[C@H]1C 4.48%
C[C@H]1CN([C@@H](C)CO)C(=O)c2cc(/C=C/c3ccccc3)cnc2O[C@@H]1CN(C)C(=O)NC1CCCCC1 4.19%
O=C(N[C@H]1C=C[C@@H](CC(=O)N2CCN(c3ccccc3)CC2)O[C@@H]1CO)c1ccncc1 1.58%
COc1ccc(NC(=O)Nc2cccc3c2O[C@H](CN(C)C(=O)Nc2cccc4ccccc24)[C@H](C)CN([C@H](C)CO)C3=O)cc1 2.27%
C[C@@H]1CN([C@@H](C)CO)C(=O)c2cccc(NS(=O)(=O)c3ccc(Cl)cc3)c2O[C@@H]1CN(C)C(=O)Nc1ccccc1 0.684%
CC(C)CC#Cc1cnc2c(c1)C(=O)N([C@H](C)CO)C[C@H](C)[C@@H](CN(C)C(=O)Cc1cccnc1)O2 -1.63%
CSCCC(NC(=O)c1ccccc1)C(=O)N1CCCCCCC1 (stereo not given) 6.24%
CN(C)CC#Cc1ccc([C@H]2[C@H](CO)N3CCCCN(CC4CC4)C[C@@H]23)cc1 0.034%
Cc1ccc(S(=O)(=O)NCC[C@H]2CC[C@H](NC(=O)c3ccccn3)[C@@H](CO)O2)cc1 1.02%
O=C(C[C@@H]1CC[C@@H]2[C@H](COC[C@H](O)CN2Cc2cccc(F)c2)O1)NCc1ccncc1 -0.388%
CCOC(=O)CSC1=C(C#N)C(c2sccc2C)CC(=O)N1 (stereo not given) -0.988%
C[C@H]1CN([C@@H](C)CO)S(=O)(=O)c2ccc(C#Cc3ccccc3F)cc2O[C@@H]1CN(C)C(=O)c1ccc2c(c1)OCO2 1.7%
C[C@@H]1CN([C@@H](C)CO)C(=O)c2c(c3ccccc3n2C)-c2ccccc2CO[C@H]1CN(C)C(=O)N[C@H](C)c1ccccc1 -3.17%
CCCOc1ccc(F)cc1-c1cc(C(=O)Nc2ccc(F)c(Cl)c2)[nH]n1 -24.9%
O=C(c1cccc(Cl)c1)N1CCN(Cc2ccccc2)CC1 -4.44%
COCCNC(=O)C[C@H]1CC[C@@H]2[C@H](COc3ccc(NC(=O)Nc4cccc(F)c4)cc3C(=O)N2C)O1 0.139%
Cc1ccc(S(=O)(=O)N2CCC(C(=O)N3CCCCCCC3)CC2)cc1 -2.53%
CC(C)C#Cc1ccc([C@@H]2[C@H]3CN(C(=O)NC(C)C)CCCCN3[C@H]2CO)cc1 1.97%
Cc1noc(C)c1NC(=O)Nc1ccc2c(c1)C(=O)N([C@@H](C)CO)C[C@H](C)[C@H](CN(C)Cc1ccc(C(=O)O)cc1)OCCCC[C@@H](C)O2 0.986%
CO[C@@H]1CN(C)C(=O)c2cc(NC(=O)C3CC3)ccc2OC[C@H](C)N(Cc2ccc(F)cc2)C[C@@H]1C -0.858%
CCCNC(=O)Nc1ccc2c(c1)C(=O)N(C)C[C@H](OC)[C@H](C)CN[C@@H](C)CO2 1.64%
Cc1noc(C)c1S(=O)(=O)Nc1ccc2c(c1)CC(=O)N([C@@H](C)CO)C[C@@H](C)[C@H](CN(C)C)O2 -1.66%
